# Where “and” joins values, the source holds several entries; their conditions need not be identical. Equal entries are not always repeated. Structures can show the parent of a compound that is named as a salt. About 620 (11%) of roughly 5,800 compounds showed activity. The list comes from a sample in which actives are over-represented; it also holds similar structures and randomly drawn compounds. A number with no mark means an inactive call.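 Rule for the calls: active = score above a cut-off or among the top three wells of a plate; in these data no inactive exceeds 0.85.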
# Test system: primary human hepatic stellate cells (donor 1)
# Test: scaled lipid accumulation score (0 = DMSO-like, 1 = nortriptyline-like); higher = stronger HSC inactivation (lipid re-accumulation), active = hit call of the paper
# Settings: 48 h
# [1] = library stock concentration: 1 mM
# [2] = library stock concentration: 80 uM
# [3] = library stock concentration: 400 uM
# [4] = library stock concentration: 2 mM
# [5] = library stock concentration: 3.33 mM
# [6] = library stock concentration: 10 mM
compound,measurement,setting,value
[O-]/[N+](=N\O[C@@H]1O[C@H](CO)[C@H](O)[C@H](O)[C@H]1O)N1CCCC1 [.beta.-Gal-NONOate],scaled lipid accumulation score,[1],≤ 0
CCCCC/C=C\C/C=C\CCCCCCCC(=O)O [Linoleic Acid (peroxide free)],scaled lipid accumulation score,[1],0.024
CCCCC/C=C\C/C=C\CCCCCCCC(=O)O [Linoleic acid],scaled lipid accumulation score,[1],≤ -0.021
CCCCC[C@H](O)/C=C/[C@H]1C(=O)C[C@H](O)[C@@H]1C/C=C\CCCC(=O)O [Prostaglandin D2],scaled lipid accumulation score,[1],≤ 0
CCCCC[C@H](O)/C=C/[C@H]1C(=O)C[C@H](O)[C@@H]1C/C=C\CCCC(=O)O [Prostaglandin  D2],scaled lipid accumulation score,[1],≤ -0.021
COc1cc2nccc(Oc3ccc(NC(=O)C4(C(=O)Nc5ccc(F)cc5)CC4)cc3)c2cc1OC,scaled lipid accumulation score,[2],0.011
same,scaled lipid accumulation score,[3],≤ -0.016
same,scaled lipid accumulation score,[4],0.189
same,scaled lipid accumulation score,[5],0.757
same,scaled lipid accumulation score,[6],0.459 and 0.491
COc1cc2nccc(Oc3ccc(NC(=O)C4(C(=O)Nc5ccc(F)cc5)CC4)cc3)c2cc1OC [Cabozantinib malate (XL184)],scaled lipid accumulation score,[5],0.354
same,scaled lipid accumulation score,[6],0.677
COc1cc2c(Oc3ccc(NC(=O)C4(C(=O)Nc5ccc(F)cc5)CC4)cc3F)ccnc2cc1OCCCN1CCOCC1 [listing 1 of 2 here],scaled lipid accumulation score,[2],0.524
same,scaled lipid accumulation score,[3],0.545
same,scaled lipid accumulation score,[4],0.834
same,scaled lipid accumulation score,[6],0.842 and 0.706
COc1cc2c(Oc3ccc(NC(=O)C4(C(=O)Nc5ccc(F)cc5)CC4)cc3F)ccnc2cc1OCCCN1CCOCC1 [listing 2 of 2 here],scaled lipid accumulation score,[5],1.09 (active)
O=C(NCCCNc1nc(Nc2cccc(NC(=O)N3CCCC3)c2)ncc1I)c1cccs1 [listing 1 of 4 here],scaled lipid accumulation score,[6],0.937 (active)
O=C(Nc1cccc(Nc2ncc(Br)c(NCCc3c[nH]cn3)n2)c1)N1CCCC1,scaled lipid accumulation score,[6],0.978 (active)
O=C(NCCCNc1nc(Nc2cccc(NC(=O)N3CCCC3)c2)ncc1I)c1cccs1 [listing 2 of 4 here],scaled lipid accumulation score,[6],1.2 (active)
NCCC(=O)NCCc1c[nH]cn1 [Carcinine],scaled lipid accumulation score,,0.074
O=C(NCCCNc1nc(Nc2cccc(NC(=O)N3CCCC3)c2)ncc1I)c1cccs1 [listing 3 of 4 here],scaled lipid accumulation score,[6],1.07 (active)
O=C(Nc1cccc(Nc2ncc(Br)c(NCCc3cnc[nH]3)n2)c1)N1CCCC1,scaled lipid accumulation score,[2],≤ 0
same,scaled lipid accumulation score,[3],≤ 0 and ≤ -0.005
same,scaled lipid accumulation score,[4],≤ 0 and ≤ -0.005
same,scaled lipid accumulation score,[5],≤ 0
same,scaled lipid accumulation score,[6],0.029 and 0.7
O=C(NCCCNc1nc(Nc2cccc(NC(=O)N3CCCC3)c2)ncc1I)c1cccs1 [listing 4 of 4 here],scaled lipid accumulation score,[2],≤ -0.016
same,scaled lipid accumulation score,[3],≤ -0.016 and ≤ -0.005
same,scaled lipid accumulation score,[4],≤ -0.016 and 0.235
same,scaled lipid accumulation score,[5],0.048
CC(=O)Oc1ccc2c(c1)CCC1C2CC[C@]2(C)C(=O)CCC12 (stereo partly drawn) [Estrone acetate],scaled lipid accumulation score,[6],≤ 0
CCCCn1c(=O)c2c(ncn2CC(C)=O)n(CCCC)c1=O [Denbufylline],scaled lipid accumulation score,library stock concentration: 6.2 mM,≤ -0.006
CCCCc1nc2ccn(Cc3cccs3)c(=O)c2n1Cc1ccc(-c2ccccc2-c2nn[nH]n2)cc1,scaled lipid accumulation score,[6],≤ -0.006
Cc1cc(C(=O)O)sc1C(N)C(=O)O (stereo not drawn),scaled lipid accumulation score,[6],0.007
CCCn1c(=O)[nH]c(=O)c2[nH]cnc21 [3-n-Propylxanthine],scaled lipid accumulation score,[6],≤ 0
CCOC(=O)c1[nH]c2cc(Cl)ccc2c1C(C(=O)NC(C)(C)C)N(C=O)Cc1ccc(Cl)cc1 (stereo not drawn),scaled lipid accumulation score,[5],≤ -0.009
same,scaled lipid accumulation score,[6],0.547
Nc1nc(SCc2ccc([N+](=O)[O-])cc2)c2ncn([C@@H]3O[C@H](CO)[C@H](O)C3O)c2n1 (stereo partly drawn) [S-(4-Nitrobenzyl)-6-thioguanosine],scaled lipid accumulation score,[6],0.41
O=C(O)CCC/C=C\C[C@H]1[C@@H](O)CC(=O)[C@@H]1/C=C/[C@@H](O)CCc1ccccc1 [17-phenyl trinor Prostaglandin D2],scaled lipid accumulation score,[1],≤ 0
CNc1nc(-c2ccc3c(N)n[nH]c3c2)cc(N2C[C@@H](C(=O)NC3CCCCC3)CC[C@H]2C)n1,scaled lipid accumulation score,[2],≤ -0.016
same,scaled lipid accumulation score,[3],≤ -0.016
same,scaled lipid accumulation score,[4],≤ -0.016
same,scaled lipid accumulation score,[5],≤ 0
same,scaled lipid accumulation score,[6],0.741 and 0.773
CN(NC(=O)CC(=O)NN(C)C(=S)c1ccccc1)C(=S)c1ccccc1 [Elesclomol (STA-4783)],scaled lipid accumulation score,[5],≤ 0
same,scaled lipid accumulation score,[6],≤ 0
O=c1cc(-c2ccccc2F)[nH]c2cc3c(cc12)OCO3 [CHM-1 hydrate],scaled lipid accumulation score,[6],0.875 (active)
Cn1c(-c2ccc3c(c2)OCO3)cc(=O)c2ccccc21 [Graveoline],scaled lipid accumulation score,,≤ 0
O=C(NC(NC(=S)Nc1ccc(F)c([N+](=O)[O-])c1)C(Cl)(Cl)Cl)C(c1ccccc1)c1ccccc1 (stereo not drawn),scaled lipid accumulation score,[2],≤ 0
same,scaled lipid accumulation score,[3],0.081
same,scaled lipid accumulation score,[4],0.01
same,scaled lipid accumulation score,[5],≤ -0.009
same,scaled lipid accumulation score,[6],0.019 and 0.171 and 0.352
O=C(NC1CCNCC1)c1n[nH]cc1NC(=O)c1c(Cl)cccc1Cl,scaled lipid accumulation score,[2],0.367
same,scaled lipid accumulation score,[3],0.117 and 0.282
same,scaled lipid accumulation score,[4],0.26 and 0.49
same,scaled lipid accumulation score,[5],0.109
same,scaled lipid accumulation score,[6],0.212 and 0.239 and 0.462
C[C@H](CCCO)[C@H]1CC[C@H]2[C@@H]3[C@H](O)C[C@H]4C[C@H](O)CC[C@]4(C)[C@H]3C[C@H](O)[C@]12C [Petromyzonol],scaled lipid accumulation score,[1],0.043
Cn1cc(-c2ccc(F)c(C(F)(F)F)c2)nc1C1CCN(c2ncnc3[nH]ncc23)CC1,scaled lipid accumulation score,[2],0.021
same,scaled lipid accumulation score,[3],0.015
same,scaled lipid accumulation score,[4],0.054
same,scaled lipid accumulation score,[6],0.371
CCc1ccc2c(O)c3c(cc2c1C(=O)OC)C(=O)c1c(O)ccc(O)c1C3=O [Bisanhydrorutilantinone],scaled lipid accumulation score,[6],0.11
CCCCC[C@@H](O)/C=C/[C@@H]1[C@@H](C/C=C\CCCC(=O)O)[C@@H](O)C[C@H]1O [15(R)-Prostaglandin F2.alpha.],scaled lipid accumulation score,[1],≤ 0
C=C1CC2(O)OC3(CC2C(C)C)C(C)CCC13 (stereo not drawn) [Curcumol],scaled lipid accumulation score,[5],≤ 0
same,scaled lipid accumulation score,[6],≤ 0
CCn1c2ccccc2c2cc(Nc3ccnc(NCCCN4CCOCC4)n3)ccc21,scaled lipid accumulation score,[5],0.673
same,scaled lipid accumulation score,[6],0.087
CCn1c2ccccc2c2cc(CNC)ccc21.Cl,scaled lipid accumulation score,[6],0.872 (active)
CCn1c(=O)[nH]c2ccccc21,scaled lipid accumulation score,[6],≤ -0.006
CCCCCCCC/C=C\CCCCCCCC(=O)NCCS(=O)(=O)O [N-Oleoyl Taurine],scaled lipid accumulation score,[1],0.011
CC(Oc1cc(-c2cnn(C3CCNCC3)c2)cnc1N)c1c(Cl)ccc(F)c1Cl [(S)-crizotinib],scaled lipid accumulation score,[5],0.504
same,scaled lipid accumulation score,[6],0.396
C[C@@H](Oc1cc(-c2cnn(C3CCNCC3)c2)cnc1N)c1c(Cl)ccc(F)c1Cl [listing 1 of 2 here],scaled lipid accumulation score,[2],≤ 0
same,scaled lipid accumulation score,[3],0.145
same,scaled lipid accumulation score,[4],0.477
same,scaled lipid accumulation score,[6],0.242
C[C@@H](Oc1cc(-c2cnn(C3CCNCC3)c2)cnc1N)c1c(Cl)ccc(F)c1Cl [listing 2 of 2 here],scaled lipid accumulation score,[5],0.909 (active)
same,scaled lipid accumulation score,[6],0.863 (active)
CCCCCCCCCCCCCCCCOC[C@H](COP(=O)([O-])OCC[N+]1(C)CCCC1)OC(C)=O [Pyrrolidino PAF C-16],scaled lipid accumulation score,[1],≤ 0
C[N+]1(C)CCCC1C(=O)O (stereo not drawn) [Stachydrine hydrochloride],scaled lipid accumulation score,,0.046
O=C(/C=C\n1cnc(-c2cc(C(F)(F)F)cc(C(F)(F)F)c2)n1)N1CC(F)(F)C1,scaled lipid accumulation score,[5],≤ -0.009
same,scaled lipid accumulation score,[6],0.294
CCCCC[C@](C)(O)/C=C/[C@@H]1[C@@H](C/C=C\CCCC(=O)OC)[C@@H](O)C[C@H]1O [15(S)-15-methyl Prostaglandin F2.alpha. methyl ester],scaled lipid accumulation score,[1],≤ 0
CC(N)(Cc1ccc(O)cc1)C(=O)O (racemic) [DL-alpha-Methyl-p-tyrosine],scaled lipid accumulation score,[6],0.213
CC(Cc1ccccc1)(NC(=O)CN)c1ccccc1 (stereo not drawn) [Remacemide hydrochloride],scaled lipid accumulation score,[6],0.479
CC(Cc1ccccc1)(NC(=O)CN)c1ccccc1 (racemic),scaled lipid accumulation score,[6],0.922 (active)
COc1ccc(-c2cc(=O)c3c(O)c(OC)c(OC)cc3o2)cc1O [Eupatorin],scaled lipid accumulation score,[6],0.725
CC(C)Cn1c(=O)n(C)c(=O)c2nc[nH]c21 [Isobutylmethylxanthine],scaled lipid accumulation score,library stock concentration: 9 mM,≤ 0
O=C[C@H](O)[C@@H](O)[C@H](O)CO [Xylose],scaled lipid accumulation score,[5],≤ 0
same,scaled lipid accumulation score,[6],0.028
CN1CCN(C2=Nc3ccccc3Oc3ccc(Cl)cc32)CC1 [Loxapine succinate],scaled lipid accumulation score,,0.3
same,scaled lipid accumulation score,library stock concentration: 4.5 mM,0.253
same,scaled lipid accumulation score,[6],0.708 and 0.486
CN1CC2c3ccccc3Oc3ccc(Cl)cc3C2C1 (stereo not drawn) [Asenapine maleate],scaled lipid accumulation score,[6],0.772
CN1CC2c3ccccc3Oc3ccc(Cl)cc3C2C1 (stereo not drawn) [Asenapine],scaled lipid accumulation score,[5],0.156
same,scaled lipid accumulation score,[6],0.752
CN1CCN(C2=Nc3ccccc3Oc3ccc(Cl)cc32)CC1,scaled lipid accumulation score,[6],0.608
CN1CCN(C2=Cc3ccccc3Oc3ccc(Cl)cc32)CC1.O=C(O)/C=C/C(=O)O,scaled lipid accumulation score,[6],1.01 (active)
CN1CCN(C2=Nc3ccccc3Oc3ccc(Cl)cc32)CC1 [Loxapine Succinate],scaled lipid accumulation score,[5],≤ 0
same,scaled lipid accumulation score,[6],0.493
